697 NFkB inh: inhibitors of the PMA/ionomycin-induced NF-kB reporter in 697 B cells. 697 B-cell NF-kB luciferase reporter, 16 h. inhibition, % at 4 µM. 330,000 tested, 0.33% active; in the data active means inhibition above about 35%
aSyn UTR inh: MLPCN primary screen, SNCA 5' untranslated region; alpha-synuclein 5'UTR reporter, inhibitor activity; inhibition, % (tested at 7.5 µM); 300,000 tested, 0.82% active; AID 1813; in the data active means inhibition above about 60%;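 further: H4 neuroglioblastoma cells stably carrying SNCA 5'UTR luciferase fusion; 0% = DMSO wells and 100% = positive control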
Jurkat NFkB inh: lowers PMA/ionomycin-induced NF-kB signal in Jurkat cells | 330,000 tested, 0.53% active | PMA/ionomycin-induced NF-kB luciferase reporter, luminescence | inhibition, % at 4 µM | AID 435003; in the data active means inhibition above about 50%
Shn3 inh set2: reduces Shn3 3'UTR luciferase signal in osteoblasts. Clone20 osteoblast Shn3 3'UTR firefly luciferase, 24 h. inhibition, % at 12.5 µM. 360,000 tested, 0.52% active;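 active means mean inhibition of at least 75% with every replicate also reaching 75%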;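 further: 0% = median of neutral control wells and 100% = pilot-screen positive control compound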
H9c2 TAG inh: reduces triacylglycerol accumulation in H9c2 cells; Nile Red lipid (TAG) fluorescence; cells loaded with 200 µM oleic acid; inhibition, % at 12.5 µM; 230,000 tested, 0.66% active; AID 651582;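 active means pattern-corrected inhibition of lipid staining of at least 50% with the nuclear-stain viability signal not falling by more than 50%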;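 further: 0% = DMSO wells and 100% = triacsin C control wells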
Gli-Sufu antag: antagonists of Gli-Sufu signaling; AID 588413; 340,000 tested, 0.74% active; inhibition, % at 5 µM; Sufu-KO-LIGHT fibroblasts, Gli luciferase reporter luminescence;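 active means inhibition above about 55%, limit read from the data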;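 further: 0% = DMSO-treated cells and 100% = wells with medium but no cells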
697 NFkB conf: inhibitors of the PMA/ionomycin-induced NF-kB reporter in 697 B cells, retest; shares compounds with 697 NFkB inh; 697 B-cell NF-kB luciferase, 16 h; inhibition, % at 4 µM; 2,000 tested, 35% active; AID 449746; in the data active means inhibition mostly above about 28%, no sharp cut-off; inactive means mostly below about 22%
* hit, by the source's call; i = inactive; u = inconclusive; x = no result shown. In the library only some 2.3% were active in any assay of this set; here they are far more common.

SMILES	697 NFkB inh	aSyn UTR inh	Jurkat NFkB inh	Shn3 inh set2	H9c2 TAG inh	Gli-Sufu antag	697 NFkB conf
Cc1ccc(C(=O)NNC(=O)CCCN2C(=O)/C(=C/c3ccccc3Cl)SC2=S)cc1	44*	69*	19	-4	x	5	41*
O=C(NCCS(=O)(=O)N1CCN(c2cccc(Cl)c2)CC1)c1ccco1	35*	8	-8	7	-12	6	-10
Nc1ccc(Cl)c(S(=O)(=O)Nc2cccc(Cl)c2)c1	5	-1	-2	-3	0	3	x
O=C(Cc1n[nH]c(=O)c2ccccc12)OCc1c(Cl)cccc1Cl	i	-44	-31	-18	2	-1	i
COC(=O)c1ccc(C(=O)OC)c(NC(=O)CN2CCC(C)CC2)c1	18	14	-12	20	-4	15	x
CC(=O)Nc1nc(C)c(-c2csc(Nc3cccc([N+](=O)[O-])c3)n2)s1	45*	67*	18	37	x	-6	9
CC(C)(C)c1ccc(-c2cc(-c3ccccc3O)[nH]n2)cc1	-368	-33	-97	-15	-11	32	-220
C/C(=N/NC(=O)c1ccc2c(c1)OCO2)c1ccc(Br)s1	-64	-89	-56	-24	7	-50	x
COc1cccc(N(CC(=O)Nc2ccccc2C)S(C)(=O)=O)c1	-1	5	3	-16	x	3	x
CC(C)CC(N)c1csc(NC(=O)Nc2ccccc2-c2ccccc2)n1 (stereo not drawn)	x	x	x	7	107	x	x
Cn1ncc([N+](=O)[O-])c1C(=O)NC1CCCCCC1	24	10	10	0	1	2	x
c1ccc(CCc2nc(-c3ccccn3)no2)cc1	-85	-57	-71	-138	x	-81	x
O=C(O)c1ccc(N/N=C/c2ccc(-c3ccccc3Cl)o2)cc1	-250	-65	-103	-1	68*	-56	-107
COc1ccc2c(c1OC)C(C1c3c(cc4c(c3OC)OCO4)CCN1C)OC2=O (stereo not drawn)	-8	14	7	16	20	2	x
Cc1cccc(-n2c(O)c(C=Nc3ccccc3-c3n[nH]c(=S)[nH]c3=O)c3ccccc3c2=O)n1	38*	1	6	-18	6	14	-21
Cc1ccc(NC(=S)Nc2ccc(S(=O)(=O)Nc3ncccn3)cc2)c(C)c1	50*	-1	-1	-1	-15	4	14
COc1ccc(C)cc1N(CC(=O)Nc1ccc(S(=O)(=O)N2CCCC2)cc1)S(C)(=O)=O	-8	11	9	24	x	-12	x
COc1ccc(NC(=S)N2CCC(C(=O)N3CCCCCC3)CC2)cc1	8	-26	12	3	x	-2	x
CCOC(=O)C1=C(NC(=S)NC(=O)c2ccccc2)c2ccccc2CC1(C)CC (stereo not drawn)	-267	39	-37	58	x	-1	-25
O=C(COC(=O)c1ccc2ncsc2c1)Nc1ncc(Cl)cc1Cl	-37	-8	17	9	x	-17	x
O=C(Oc1ccccc1)N1CCN(c2ccccc2F)CC1	-7	-65	-7	-6	x	-8	x
O=C1NC(c2ccccc2)=C(c2ccccc2)C1=O	x	x	x	9	x	-2	x
Cc1cc(/C=C2\Cc3ccccc3C2=O)c(C)n1-c1ccccc1	-310	u	-24	47	x	16	-193
CC(=O)n1cc(N(C(=O)CCl)c2ccc([N+](=O)[O-])cc2)c2ccccc21	-12	37	-4	x	33	5	x
Cc1ccc(C(=O)Nc2ncc(Cc3ccc(F)cc3)s2)o1	6	-107	-26	-38	-18	-24	x
SMILES	697 NFkB inh	aSyn UTR inh	Jurkat NFkB inh	Shn3 inh set2	H9c2 TAG inh	Gli-Sufu antag	697 NFkB conf
CC1=CCC2C(=O)N(c3ccc(Br)cc3C)C(=O)C2C1 (stereo not drawn)	1	12	1	4	-15	3	x
COc1ccc(COc2cc(-c3cccc(OC)c3)nc3ccc(NC(=O)c4ccc(Cl)cc4)cc23)cc1	6	11	6	18	39	3	x
Cc1cc(Br)ccc1NC(=O)CNC(=O)CSc1ncccn1	12	x	1	-4	-2	x	x
CC(=O)Nc1ccc(N/C=C/C(=O)c2ccccc2)cc1	-115	-255	-109	-87	2	-135	x
O=[N+]([O-])c1cccnc1N/N=C/c1ccccc1O	-120	48	-16	75	7	28	x
CC1=CC(C)(C)Nc2ccc(OC(=O)CN3C(=O)c4ccccc4C3=O)cc21	59*	13	-2	64	52*	12	39*
CCN1C(=O)[C@H]2[C@H]3CN=C(SCc4ccc(Cl)cc4)N3[C@@](Cc3ccccc3)(C(=O)OC)[C@H]2C1=O	-19	x	x	-4	6	8	x
CC(CNC(=O)c1cccc(Br)c1)n1cncn1 (stereo not drawn)	-2	-8	1	-1	x	-5	x
O=C(NC1CC2CCCC(C1)N2S(=O)(=O)c1ccccc1)C1CCCCC1 (stereo not drawn)	10	-3	8	-1	x	2	x
CC(=O)Nc1sc(C)c(C)c1C(=O)OCC(=O)N(C)C1CCS(=O)(=O)C1 (stereo not drawn)	-27	0	-8	10	x	-4	x
COc1ccc(-c2cc(C)no2)cc1S(=O)(=O)N1CCN(c2cccc(C)c2)C(C)C1 (stereo not drawn)	-60	14	34	71	x	11	x
CC(C)C[C@@H]1NC(=O)[C@H](C(C)C)NC(=O)c2cc([N+](=O)[O-])cc(I)c2NCC[C@@H](C(N)=O)NC1=O	9	0	9	x	x	-2	x
CC(C)(C)C(=O)NNC(=O)c1cnccn1	45*	9	0	16	-3	3	10
COc1ccc(S(=O)(=O)NC2CCCCC2)cc1C(=O)N1CCCCC1	17	16	-8	1	-9	-4	x
Cc1ccc(Nc2nc(N)nc(-c3oc4ccccc4c3C)n2)cc1	-480	91*	37	-70	58*	12	i
CCOC(=O)/C(C#N)=C\c1cc(C)n(-c2ccccc2)c1C	-286	-52	-126	8	11	2	-106
COc1ccc(OC)c(C2CC(=O)Nc3cc(OC)c(OC)c(OC)c32)c1 (stereo not drawn)	35*	6	-5	-32	4	24	43*
Cc1ccc(/C=C2\SC(=S)N(CCCC(=O)Nc3cccc(C(=O)O)c3)C2=O)cc1	76*	43	-4	12	7	51	88*
N#Cc1c(NC(=O)CCC(=O)O)sc2c1CCCCC2	5	-4	-1	-34	-3	x	x
O=C(O)/C=C/c1ccc(S(=O)(=O)N(CCO)CCO)cc1	-6	6	-4	12	7	-4	x
CCc1noc(C)c1C(=O)OC(C)C(=O)c1c(C)[nH]c2ccccc12 (stereo not drawn)	1	x	0	1	3	-12	x
CCC(=O)Nc1ccc2c(c1)ncn2-c1ccc(OC)cc1	-14	-13	-24	-5	-1	-43	x
CC(=O)Nc1sc(NC(=O)c2ccc(C)cc2)nc1-c1cccs1	36*	-54	-8	-23	32	16	13
COc1ccc(N=Nc2ccc(CO)cc2)cc1	-324	-6	-141	-55	6	-49	-241

High-throughput results deposited in PubChem by several laboratories.
